# Platelet DG rel – platelet dense granule release activity. AID 1663. actives 0.22% (n = 300,000). inhibition, %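 (compounds screened at 7.5 µM in platelet-rich plasma)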. human platelet-rich plasma, SFLLRN dense granule ATP release, luminescence;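 active means mean replicate score, as percent of positive control, at or above 50; inconclusive means mean below 50 but at least one replicate at or above 50; inactive means mean and every replicate below 50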
# Yeast superoxide – caloric restriction mimetics inhibiting age-related superoxide in yeast. superoxide response (% of plate mean), % at 10 µM. AID 2690. actives 0.18% (n = 330,000). S. cerevisiae aged cells, superoxide DHE fluorescence; active compounds read low;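 active means superoxide response under a set limit, about three screen SD below normal, cut at about 65% in these data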;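 further: yeast aged for seven days with compound at 30 °C before DHE staining; 100% = average MFI of all compound-treated wells on the plate with controls excluded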
# PolyA inhibitor – blocks polyadenylation in yeast reporter cells; AID 1875; actives 0.02% (n = 300,000); S. cerevisiae SKY197-pL101 polyadenylation reporter, beta-gal luminescence; efflux-impaired pdr1/pdr3 knockout yeast; score 100 = 6 SD above DMSO; activity score, % at 12 µM;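 active means lowest replicate activity score at least 50, where 100 means six control SD above control mean; inconclusive means lowest score under 50 but half or more replicates reach 50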;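 further: yeast exposed to compound for 9 h at 30 °C; higher score means more reporter readthrough which indicates perturbed polyadenylation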
# Calb FLC – affects C. albicans growth with fluconazole; C. albicans CaCi-2 (fluconazole-resistant clinical isolate) + fluconazole, Alamar Blue growth, 48 h; growth inhibition, % (no concentration beside the values); actives 0.57% (n = 300,000);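 active means growth inhibition above about 58% in most replicates, limit read from the data, passing the limit was not always enough; inconclusive means exactly half the replicates above a set limit; inactive means most replicates below a set limit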;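 further: all wells also contain fluconazole at 8 µg/ml as a sub-toxic cotreatment; 0% = median of DMSO wells and 100% = median of geldanamycin control wells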
# SKKanGAS inh – inhibitors of SKKanGAS S. pyogenes growth in kanamycin (SK-promoter or general growth effect). actives 1.3% (n = 300,000). inhibition, % at 7.5 µM. BacTiter-Glo, 6 h;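 active means mean replicate score, as percent of positive control median, at least 50; inconclusive means mean below 50 but one replicate at or above 50; inactive means mean and every replicate below 50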;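 further: strain carries kanamycin resistance gene driven by streptokinase promoter and grows in 40 µg/ml kanamycin; loss of luminescence reflects streptokinase promoter inhibition or plain growth inhibition; 0% = median of DMSO wells and 100% = positive control at its reference dose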
# * hit, by the source's call; ? = inconclusive; . = no result given. Most compounds without a hit are left out; they make up all but 2% or so of the library.
SMILES,Platelet DG rel,Yeast superoxide,PolyA inhibitor,Calb FLC,SKKanGAS inh
C/C(=N\Nc1cccc(C(=O)O)c1)c1ccc(Cl)s1,-18,154,25,78*,-7
COc1cccc(CNCC(O)(c2ccc(Cl)cc2)c2ccc(Cl)cc2)c1,1,97,-4,-19,84*
Cc1oc(-c2cc(Cl)cc(Cl)c2)cc1C(=O)NCCc1ccccc1,-4,95,-4,6,51*
COc1cccc(/C=N/Nc2nn3cnnc3c3ccccc23)c1O,-10,102,11,1,23
COc1ccc(/C=C/C(=O)NC(=S)NNC(=O)c2cccs2)cc1,0,77,-40,0,94*
Oc1ccc(N=Nc2ccc3ccccc3c2)cc1,54*,84,-44,-11,24
Cn1cccc1Cc1nnc(SCC(=O)NCc2ccccc2Cl)n1-c1ccc(F)cc1,3,85,73*,0,-14
Cc1nn(CC(=O)NCCCc2ccccc2)c(C)c1[N+](=O)[O-],-4,113,-4,87*,-2
O=C(Nc1nnc(-c2cc(Cl)ccc2Cl)o1)c1ccco1,.,104,6,-6,74*
CC(=O)Nc1cccc(NC(=O)Cc2cccs2)c1,3,96,-1,-7,2
O=C(NCc1cccc(C(F)(F)F)c1)C1CCCN(c2cnccn2)C1 (stereo unspecified),-2,102,16,3,0
CCN(CC)c1ccc(/C=N/NC(=O)c2ccc3nc[nH]c3c2)c(O)c1,10,91,-3,109*,6
O=C1C(=O)N(c2ccccn2)C(c2ccc(F)cc2)/C1=C(/O)c1ccc(Br)cc1 (stereo unspecified),3,100,10,1,6
CCC(C(=O)NC1C(=O)N2C(C(=O)O)=C(CSc3nnc(C)s3)CSC12)c1ccccc1 (stereo unspecified),.,89,.,.,.
CC1C(=O)C(C)C(c2cccc(Br)c2)NC1c1cccc(Br)c1 (stereo unspecified),2,90,-13,2,60*
NC(=S)n1[nH]c(-c2ccc([N+](=O)[O-])cc2)c(N=Nc2cccc([N+](=O)[O-])c2)c1=O,12,.,-8,100*,-35
O=C(c1cccnc1)N1CCN(c2ccc([N+](=O)[O-])cc2Cl)CC1,-9,115,-4,9,-10
O=C1C2CC=CCC2C(=O)N1Cc1ccccc1Cl (stereo unspecified),-9,84,-12,?,-11
O=C1NC2(CCCCCC2)C(=O)N1Cc1ccccc1Br,-7,105,7,-5,-2
Cc1ccc(NNC(=O)c2ccno2)cc1C,-1,70,-12,93*,7
CC(Sc1ccc(Cl)cc1)C(=O)Nc1ccc2c(c1)OCO2 (stereo unspecified),0,101,9,-70,-7
COc1ccccc1CC(=O)N1CCN(C(=O)c2ccco2)CC1,-10,110,-17,-6,-7
CCc1c(C)sc2nc(C(C)C)nc(SCC(=O)N3CCc4ccccc4C3)c12,3,86,13,-4,62*
COc1ccc2c(/C=C/c3cc[n+](C)cc3)c[nH]c2c1,6,106,17,0,-1
O=C(N/N=C/c1cc([N+](=O)[O-])ccc1O)c1cccc(NC(=O)c2cccc(Cl)c2)c1,-6,120,-25,-7,77*
SMILES,Platelet DG rel,Yeast superoxide,PolyA inhibitor,Calb FLC,SKKanGAS inh
CSc1cccc(NS(=O)(=O)c2cc(Br)cnc2N)c1,5,124,-15,1,2
C(=C\c1ccccc1)/CN1CCN(c2ncnc3c2oc2ccccc23)CC1,6,110,-14,92*,18
CCN(CCO)Cc1cc(=O)oc2cc3c(cc12)CCC3,9,112,18,0,13
CCOC(=O)c1ccc(NC(=S)NN)cc1,0,104,11,4,70*
CCn1nc(NC(=O)c2ccncc2)c2cc3cc(C)ccc3nc21,-5,102,0,-7,91*
CC1CCCN(C(=O)CNC(=O)c2ccco2)C1 (stereo unspecified),-19,106,0,0,3
N=c1c(-c2nc3ccccc3[nH]2)cc(C(=O)c2cccs2)nn1-c1ccccc1,1,101,5,-3,51*
CCCC(=O)NC(c1ccc(OC)cc1)c1ccc2cccnc2c1O (stereo unspecified),-1,102,-10,102*,11
C[C@]12CCC(O)CC1CCC1C2CC[C@]2(C)C(c3cc(C(F)(F)F)n[nH]3)CCC12 (stereo partly specified),2,120,-22,11,106*
Cn1cc(CN2CCc3c([nH]c4ccccc34)C2C(C)(C)C)cn1 (stereo unspecified),6,98,?,-4,8
CC(C)[C@@H]1CC[C@@H](C)C[C@H]1OC(=O)C[n+]1cc(-c2ccc(Cl)cc2)n2c1CCCCC2,-15,87,13,95*,22
CCOC(=O)c1ccc(NC(=S)Nc2cccc(C)n2)cc1,-21,108,-9,-17,-9
COc1ccc(CCC(=O)NCC2CCCCC2)cc1OC,4,87,6,1,-4
CC(C)Oc1cccc(C(=O)NC(=S)N2CCN(c3ccc(C(F)(F)F)cc3[N+](=O)[O-])CC2)c1,-1,97,13,-1,97*
Oc1ccc(Cl)cc1C1=NNC(c2ccc(Cl)cc2)C1 (stereo unspecified),0,112,-19,0,96*
CCC1CCCCN1C(=S)NC(=O)c1cccc([N+](=O)[O-])c1 (stereo unspecified),16,112,-13,14,53*
CCOC(=O)c1cc(CC)sc1NC(=O)c1ccc(N2C(=O)CCC2=O)cc1,9,107,5,-4,55*
COC(=O)c1ncccc1SC,3,122,12,8,8
Oc1c(Cl)cc(Cl)cc1CNn1cnnc1,-1,98,3,1,-3
COc1ccccc1C(=O)Nc1cc(Cl)ccc1O,18,86,-6,1,-2
CSc1nn2c(C(F)(F)F)cc(C(F)(F)F)nc2c1C(=O)O,-9,103,-8,112*,-4
CN(Cc1cccs1)C(=O)COc1ccc(-c2nnco2)cc1,-2,105,11,-2,-3
Cc1cc(Oc2ccc(Cl)cc2)nc(-c2ccccc2O)n1,4,113,-6,.,53*
CC(C)COc1cccc(-c2cc(C(=O)Nc3ccon3)c3ccccc3n2)c1,0,99,19,7,37
Oc1cccc(NC(=S)N=Nc2c(O)[nH]c3ccccc23)c1,-15,108,0,5,20
Cc1cc(C)n(S(=O)(=O)c2cc(C(=O)O)c(Cl)cc2Cl)n1,0,88,-6,13,7

# Assay outcomes (PubChem BioAssay)
